Laboratory results taken from PubChem BioAssay AID2314 (National Center for Advancing Translational Sciences (NCATS), 2010).
Where “and” joins values, the source holds several entries; their conditions need not be identical. Equal entries are not always repeated. In all, about 300,000 compounds went through this assay and about 37,000 (12%) were called active. This is one part of a sample in which actives are shown more often than they occur. Values without a mark were called inactive. Rule as the data show it: active = max response mostly above about 13% (no sharp cut-off); inactive = mostly below about 14%.

Test: Cycloheximide Counterscreen for Small Molecule Inhibitors of Shiga Toxin; also: read at 38.3 µM for the half of the compounds with a filed dose; 0% is about no effect
Details: cell reporter, cycloheximide protein synthesis inhibition counterscreen; active compounds read high

SMILES | max response
O=C(O)c1[nH]c2ccccc2c1C(c1cccc(O)c1)c1c(C(=O)O)[nH]c2ccccc12 | -0.808%
Cc1ccc(C)n1NC(=O)c1ccc([N+](=O)[O-])cc1 | -0.957%
COc1ccc(Br)cc1CN(C)CC(=O)Nc1cc(Cl)cc(Cl)c1 | -1.13%
COc1ccc(/C=C(\NC(=O)c2ccc(OC)c(OC)c2)C(=O)NCCc2c[nH]c3ccccc23)cc1 | -2.44%
C=CC(COCc1ccccc1)N(Cc1ccccc1)S(=O)(=O)c1ccccc1Br (centres undefined) | -2.35% and 5.45%
CN(c1ccccc1)S(=O)(=O)c1ccc(Cl)c(C(=O)NCCc2c[nH]c3ccccc23)c1 | -2.81%
C=CCCC(=O)Nc1nc(C)c(-c2csc(Nc3ccc(Cl)cc3)n2)s1 | -1.48%
CCc1ccc(CN(C)Cc2nc(Cc3ccccc3)no2)nc1 | 0.562%
COCc1c(N)c(C)nc(Cl)c1C#N | 14% (active)
COc1ccc(C(=O)NC(=S)NC2CCCCC2)cc1 | 72.8% (active)
N#C/C(=C\c1cccnc1)C(=O)Nc1ccc(SC(F)F)cc1 | -2.71%
O=C(CSc1ncnc2c1oc1ccccc12)NC1CCCC1 | 13.3% (active)
Cc1cc(C)cc(OCC(=O)NC(C)c2ccccc2)c1 (centres undefined) | 4.02%
CSc1nc2ccc(NC(=O)c3c(F)cccc3F)cc2s1 | 48.4% (active)
CC1CCN(CCC(=O)Nc2ccccc2)CC1 | 1.18%
Cc1c(C)c2c(OCC(=O)N[C@@H](C(=O)O)c3ccccc3)cc3c(c2oc1=O)CCC(C)(C)O3 | 0.453%
COc1ccccc1C(=O)N1CCNC(=O)C1CC(=O)Nc1ccc(Cl)cc1 (centres undefined) | -1.23%
COc1ccc(CCNC(=O)C2CCCN(Cc3nc(-c4cccc(Cl)c4)oc3C)C2)cc1OC (centres undefined) | 6.92%
COC(=O)[C@H](Cc1ccccc1)NC(=O)N1CC(C)OC(C)C1 (some centres undefined) | 0.915%
Cc1ccc(-c2noc(CSc3nnc(-c4ccccc4)n3C)n2)cc1 | -0.58%

SMILES | max response
CCOc1cc(CN2CCCC(CO)(Cc3ccc(F)cc3F)C2)ccc1OC (centres undefined) | -0.883%
Cc1cnc(NC(=O)C2CCCC2)s1 | 23.2% (active)
O=C(COC(=O)c1ccc(S(=O)(=O)N2CCc3ccccc3C2)cc1)NC(=O)NCc1ccco1 | 6.51%
O=C(Nc1cc(N2CCOCC2)ncn1)NC1(C(F)(F)F)Oc2ccc(Cl)cc2O1 (centres undefined) | 45.4% (active)
O=C(Nc1ccccc1F)c1ccccc1-c1ccccc1 | -1.34%
COCCC(=O)N1CCC(Oc2ccc(C(=O)NCc3ccon3)cc2)CC1 | 2.55%
CN(C(=O)CSc1nc(C2CC2)nc2ccccc12)c1nc(-c2ccccc2)cs1 | 4.58%
COc1ccc(S(=O)(=O)N2CCCC(C(=O)Nc3ccc(NC(=O)c4ccccn4)cc3)C2)cc1 (centres undefined) | 40.2% (active)
COc1ccc(Cl)cc1NS(=O)(=O)c1cccc(C(=O)NCC2CCCO2)c1 (centres undefined) | -3.64%
COCCNC(=O)c1ccc2nc(Cc3ccc(OC)c(OC)c3)oc2c1 | 32% (active)
CS(=O)(=O)N1CCN(c2cccc(Cl)n2)CC1 | -1.63%
O=C(CCC(=O)c1cccs1)NC1CCCCCC1 | 21.2% (active)
Cc1c(C(=O)N2CCCc3ccccc32)oc2ccccc12 | 18.8% (active)
COc1cccc(NC(=O)C(C)Oc2ccccc2)c1 (centres undefined) | 4.2%
COC(=O)c1sccc1NS(=O)(=O)c1ccc(F)cc1F | -6.38%
Cc1ccc(OCCOCCOc2ccc(Br)cc2/C=N\NC(=O)c2ccncc2)cc1 | -4.52%
O=C(C[n+]1ccc2c(c1)nnn2-c1ccccc1)c1ccc(Cl)cc1 | 6.33%
COc1ccc(C)cc1NC(=O)Nc1ccccc1SC | 0.774%
COC(=O)CN1C(=O)[C@H]2[C@@H](/C=C/c3ccccc3)N3C(=O)CN(CC4CC4)C(=O)[C@@]3(Cc3ccccc3)[C@H]2C1=O | 0.35%
Cc1ccc(-c2nnc(SC(C)C#N)n2N)cc1 (centres undefined) | 5.06%

SMILES | max response
Cc1cc(C)nc(Nc2ncn[nH]2)n1 | -1.33%
CCOc1cc(NC(=O)c2ccccc2C(=O)O)c(OCC)cc1NC(=O)c1ccccc1F | -0.886%
Cc1ccc(-n2c(SCC(=O)N3CCC(C(=O)O)CC3)nc3ccccc3c2=O)cc1C | 25.2% (active)
COCCNC(=O)c1ccc(S(=O)(=O)c2ccc(Cl)cc2)c(NC(C)=O)c1 | -7.19%
Cc1ccc(S(=O)(=O)N(Cc2ccc(Cl)cc2)c2ccccc2C(=O)NCc2cccnc2)cc1 | 7.18%
Cc1ccc(NC(=O)Cn2nc(C)c3ccccc3c2=O)c(C)c1 | -1.38%
Cc1ccc(N(CC(=O)NC2CCCCC2)C(=O)CCCC(=O)Nc2ccccn2)c(C)c1 | -2.99%
CS(=O)(=O)N(Cc1ccccc1Cl)c1ccc(C(=O)NCc2cccnc2)cc1 | -1.15%
CCNC(=O)CSc1nc(-c2ccccc2)cs1 | 44% (active)
c1ccc(NCc2cccc3ccccc23)nc1 | 9.29%
CCCNC(=O)CCn1nc(-c2ccccc2)c2ccccc2c1=O | -3.01%
Cc1cc(C)c(OCC(=O)N(Cc2cccs2)C2CCS(=O)(=O)C2)c(C)c1 (centres undefined) | 8.48%
COc1cc(C2/C(=C(\O)c3ccc4c(c3)CC(C)O4)C(=O)C(=O)N2c2nnc(C)s2)cc(OC)c1OC (centres undefined) | -1.71%
COc1ccc(N2CCN(C(=O)c3ccc(N4CCCCS4(=O)=O)cc3)CC2)cc1 | -2.57%
COc1ccc(CN2CCN(Cc3ccc(OC)c(OC)c3OC)CC2)cc1 | -4.12%
Cc1cc(C(=O)NNS(=O)(=O)c2ccccc2C(F)(F)F)nn1C(C)(C)C | 7.74%
COc1ccccc1NC(=O)C1CCCN1S(=O)(=O)c1ccc(Cl)cc1 (centres undefined) | 0.961%
O=C(NCCCN1CCOCC1)C1CCCN(S(=O)(=O)N2CCCCC2)C1 (centres undefined) | 7.19%
COc1ccccc1CN(C)C(=O)c1cc2ccccc2o1 | 7.81%
